The panel holds about 83,000 compounds, 20% with a hit somewhere; the sample as a whole holds those more often.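 Step 1: grow cells in 96-well plates. Step 2: add test compound at a single concentration. Step 3: incubate 48 h. Step 4: record percent growth.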 Values without a mark were called inactive. Active and inactive are the calls of the source. Rule for the calls: active = growth percent below 10; inactive = the rest.
Each compound was assayed on NCI/ADR-RES ovarian (assay: NCI-60 one-dose screen, 48 h (100 = growth as untreated, 0 = no growth, -100 = all killed)). Conditions: 10 µM unless noted.

| Structure (SMILES) | growth |
| --- | --- |
| CCCCOc1ccc(C(N)Cc2ccccc2)cc1 (centres undefined) | 105% |
| Nc1c(F)cc(-c2nc3cc(F)ccc3[se]2)cc1F | 94.6% |
| Nc1ccc(OCCNS(=O)(=O)c2cccc(S(=O)(=O)F)c2)c(Cl)c1 | 101% |
| Cn1cc(-c2csc(-c3cn(CCCCN4CCCCC4)c4ccc(F)cc34)n2)c2cccnc21 | 81.7% |
| CCCCCCCC(=O)OCC(=O)[C@]1(O)Cc2c(O)c3c(c(O)c2[C@@H](OC2CC(N)C(O)C(C)O2)C1)C(=O)c1c(OC)cccc1C3=O (some centres undefined) | 50.7% |
| CCCCCN(CCCCC)CC(O)c1cc(Cl)ccc1OC (centres undefined) | 32.4% |
| CC12CC=CCC1CCC1C2CCC2(C)C(c3ccc(=O)oc3)CCC12O (centres undefined) | -41.1% (active) |
| COC(=O)[C@@H](C)C[C@H](Cc1ccccc1)NC(=O)c1csc([C@@H](C[C@H](C(C)C)N(C)C(=O)[C@@H](NC(=O)CN(C)C)C2CC2)OC(C)=O)n1 | 54.7% |
| CCCCNC(c1ccc(Cl)cc1)C(O)c1ccc(Cl)cc1 (centres undefined) | 40.9% |
| C=CCn1cc(C=C2C(=O)N(C)C(=O)N(C)C2=O)c2ccccc21 | 101% |
| COc1ccc2nc(NC(=O)COc3cc(/C=C\c4cc(OC)c(OC)c(OC)c4)ccc3OC)sc2c1 | -5.38% (active) |
| O=C1CN=C(c2ccc(Cl)cc2)c2sccc2N1 | 109% |
| COP(=O)(OC)C(O)c1ccc(Cl)cc1 (centres undefined) | 96.9% |
| C=CC[Se]C(=O)c1ccccc1OC(C)=O | 0.132% (active) |
| C[C@]12CCc3sc(-c4ccccc4O)nc3C1=CC[C@@H]1[C@@H]2CC[C@]2(C)C(=O)CC[C@@H]12 | 106% |
| C[C@]12CC[C@@H]3c4ccc(Oc5nc(N6CC6)nc(N6CC6)n5)cc4CC[C@H]3[C@@H]1CCC2=O | 41.2% |
| O=C(Nc1ccncc1F)c1cn(CC2CC2)c2ccccc12 | 101% |
| CC1=C(CNO)C2=C(C)C3(CC3)[C@@](C)(O)C(=O)C2=C1 | 29.7% |
| Nc1nnnc2nc[nH]c12 | 0.552% (active) |

| Structure (SMILES) | growth |
| --- | --- |
| CC(=O)Nc1nc2c(s1)CC[C@@]1(C)C2=CC[C@H]2[C@@H]3CC[C@H](O)[C@@]3(C)CC[C@@H]21 | 45.5% |
| CC[CH2][Sn]([Cl])([Cl])[CH2]CC | 106% |
| O=C([O][Hg][c]1ccccc1)c1ccccc1 | 37.9% |
| C[S+]1C=Cc2ccccc2C1c1ccc(Cl)cc1 (centres undefined) | 101% |
| CC(C)CCC(=O)O[C@H]1CC[C@H]2[C@@H]3CCC4=CC(=O)CC[C@]4(C)[C@H]3CC[C@]12C | 99% |
| NC(=Nc1ccccc1)N[N+](=O)[O-] | 101% |
| O=C(CC1(O)C(=O)N(Cc2ccccc2)c2ccc(Cl)cc21)c1ccc(C(=O)NCC2CCC3(CC2)OOC2(CCCCC2)OO3)cc1 (centres undefined) | -42.7% (active) |
| Fc1ccc(N2COOC3(OOC2)C2CC4CC(C2)CC3C4)cc1 | 53.2% |
| COc1ccc([As]=[As]c2ccc(OC)c(NCS(=O)(=O)O)c2)cc1NCS(=O)(=O)O (centres undefined) | 73.7% |
| CC1=C(O)[C@@](C)(CCCCC[C@H](C)CCCCc2ccc(O)cc2)OOC1=O | 88.5% |
| Cc1cc(N(CCCl)CCCl)ccc1C=Nc1ccc(-c2csc(Cc3ccccc3)n2)cc1 | 61.6% |
| C[C@@H]1O[C@@H](O[C@H]2C[C@@H](O)[C@]3(CO)C4C(CC[C@]3(O)C2)[C@@]2(O)CC[C@H](C3=CC(=O)OC3)[C@@]2(C)C[C@H]4O)[C@H](O)[C@H](O)[C@H]1O (some centres undefined) | -61.5% (active) |
| CCC(O)(CN)c1ccccc1 (centres undefined) | 105% |
| CC[C@H](C)[C@H](NC(=O)[C@H]1CCCCN1C)C(=O)N(C)[C@H](CCc1nc(C(=O)N[C@@H](Cc2ccccc2)C[C@H](C)C(=O)OC)cs1)C(C)C | 29.2% |
| COC(=O)CC12CC(NC(=O)c3csc([C@@H](C[C@H](C(C)C)N(C)C(=O)[C@@H](NC(=O)[C@H]4CCCCN4C)C(C)C)OC(C)=O)n3)(C1)C2 | -24.1% (active) |
| CCC[CH2][Sn]([CH2]CCC)([CH2]CCC)[O]c1ccc(Cl)cc1Cl | -84.6% (active) |
| O=C1OCCC1Br (centres undefined) | 106% |
| CC(=O)ONc1ccc([N+](=O)[O-])c(C(F)(F)F)c1 | 101% |

Each compound was assayed on T-47D breast in the same assay as above. Conditions: 10 µM unless noted.

| Structure (SMILES) | growth |
| --- | --- |
| CCCCOc1ccc(C(N)Cc2ccccc2)cc1 (centres undefined) | 92.5% |
| Nc1c(F)cc(-c2nc3cc(F)ccc3[se]2)cc1F | 5.78% (active) |
| Nc1ccc(OCCNS(=O)(=O)c2cccc(S(=O)(=O)F)c2)c(Cl)c1 | 102% |
| Cn1cc(-c2csc(-c3cn(CCCCN4CCCCC4)c4ccc(F)cc34)n2)c2cccnc21 | 81.5% |
| CCCCCCCC(=O)OCC(=O)[C@]1(O)Cc2c(O)c3c(c(O)c2[C@@H](OC2CC(N)C(O)C(C)O2)C1)C(=O)c1c(OC)cccc1C3=O (some centres undefined) | -69.2% (active) |
| CCCCCN(CCCCC)CC(O)c1cc(Cl)ccc1OC (centres undefined) | 35% |
| CC12CC=CCC1CCC1C2CCC2(C)C(c3ccc(=O)oc3)CCC12O (centres undefined) | -4.1% (active) |
| COC(=O)[C@@H](C)C[C@H](Cc1ccccc1)NC(=O)c1csc([C@@H](C[C@H](C(C)C)N(C)C(=O)[C@@H](NC(=O)CN(C)C)C2CC2)OC(C)=O)n1 | 72.8% |
| CCCCNC(c1ccc(Cl)cc1)C(O)c1ccc(Cl)cc1 (centres undefined) | 46.4% |
| C=CCn1cc(C=C2C(=O)N(C)C(=O)N(C)C2=O)c2ccccc21 | 88.7% |
| COc1ccc2nc(NC(=O)COc3cc(/C=C\c4cc(OC)c(OC)c(OC)c4)ccc3OC)sc2c1 | 19.9% |
| O=C1CN=C(c2ccc(Cl)cc2)c2sccc2N1 | 95.3% |
| COP(=O)(OC)C(O)c1ccc(Cl)cc1 (centres undefined) | 114% |
| C=CC[Se]C(=O)c1ccccc1OC(C)=O | -9.76% (active) |
| C[C@]12CCc3sc(-c4ccccc4O)nc3C1=CC[C@@H]1[C@@H]2CC[C@]2(C)C(=O)CC[C@@H]12 | 90.1% |
| C[C@]12CC[C@@H]3c4ccc(Oc5nc(N6CC6)nc(N6CC6)n5)cc4CC[C@H]3[C@@H]1CCC2=O | 33.7% |
| O=C(Nc1ccncc1F)c1cn(CC2CC2)c2ccccc12 | 92.3% |
| CC1=C(CNO)C2=C(C)C3(CC3)[C@@](C)(O)C(=O)C2=C1 | -3.61% (active) |
| Nc1nnnc2nc[nH]c12 | -26.6% (active) |

| Structure (SMILES) | growth |
| --- | --- |
| CC(=O)Nc1nc2c(s1)CC[C@@]1(C)C2=CC[C@H]2[C@@H]3CC[C@H](O)[C@@]3(C)CC[C@@H]21 | 82% |
| CC[CH2][Sn]([Cl])([Cl])[CH2]CC | -3.16% (active) |
| O=C([O][Hg][c]1ccccc1)c1ccccc1 | -37.8% (active) |
| C[S+]1C=Cc2ccccc2C1c1ccc(Cl)cc1 (centres undefined) | 89.9% |
| CC(C)CCC(=O)O[C@H]1CC[C@H]2[C@@H]3CCC4=CC(=O)CC[C@]4(C)[C@H]3CC[C@]12C | 102% |
| NC(=Nc1ccccc1)N[N+](=O)[O-] | 97% |
| O=C(CC1(O)C(=O)N(Cc2ccccc2)c2ccc(Cl)cc21)c1ccc(C(=O)NCC2CCC3(CC2)OOC2(CCCCC2)OO3)cc1 (centres undefined) | -56% (active) |
| Fc1ccc(N2COOC3(OOC2)C2CC4CC(C2)CC3C4)cc1 | 75.7% |
| COc1ccc([As]=[As]c2ccc(OC)c(NCS(=O)(=O)O)c2)cc1NCS(=O)(=O)O (centres undefined) | -41.9% (active) |
| CC1=C(O)[C@@](C)(CCCCC[C@H](C)CCCCc2ccc(O)cc2)OOC1=O | 89% |
| Cc1cc(N(CCCl)CCCl)ccc1C=Nc1ccc(-c2csc(Cc3ccccc3)n2)cc1 | 45.3% |
| C[C@@H]1O[C@@H](O[C@H]2C[C@@H](O)[C@]3(CO)C4C(CC[C@]3(O)C2)[C@@]2(O)CC[C@H](C3=CC(=O)OC3)[C@@]2(C)C[C@H]4O)[C@H](O)[C@H](O)[C@H]1O (some centres undefined) | -34.9% (active) |
| CCC(O)(CN)c1ccccc1 (centres undefined) | 99.6% |
| CC[C@H](C)[C@H](NC(=O)[C@H]1CCCCN1C)C(=O)N(C)[C@H](CCc1nc(C(=O)N[C@@H](Cc2ccccc2)C[C@H](C)C(=O)OC)cs1)C(C)C | 59.3% |
| COC(=O)CC12CC(NC(=O)c3csc([C@@H](C[C@H](C(C)C)N(C)C(=O)[C@@H](NC(=O)[C@H]4CCCCN4C)C(C)C)OC(C)=O)n3)(C1)C2 | 64.4% |
| CCC[CH2][Sn]([CH2]CCC)([CH2]CCC)[O]c1ccc(Cl)cc1Cl | -84% (active) |
| O=C1OCCC1Br (centres undefined) | 105% |
| CC(=O)ONc1ccc([N+](=O)[O-])c(C(F)(F)F)c1 | 77.1% |
